# Results taken from PubChem BioAssay (NCATS).
# Results filed as inconclusive are left out. Unmarked numbers belong to inactive results. Active and inactive are the calls of the source. Calls follow the shape of the dose curve; as a rule, active = well fitted curve in the direction sought with a large enough effect; inconclusive = small, poorly fitted or top-dose-only effect, or another doubt; inactive = no such curve, though single readings can be large; an effect the other way counts as inactive or inconclusive.
# Experiment: BET inhibitor-based combinations targeting novel dependencies in MECOM-rearranged (r) AML: HNT-34 cell line (AID 2202234); also: nearly all actives have a fitted effect of over 35% in size;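 as to viability (% of control): plate controls were vehicle wells for no effect and cell-free wells for full effect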
# Settings: HNT-34 AML viability, CellTiter-Glo luminescence, 48 h; series mostly up to 46 µM; viability (% of control): at the top concentration
# Outline: (§1)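 Cells were plated at 500 per well and exposed to each drug across an 11-point dose range for 48 hr at standard incubator conditions. Viability was read by CellTiter-Glo luminescence, and activity was expressed as AUC and per-cell-line Z-transformed AUC.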
# Potency is read from the fitted curve at half-maximal effect.
Structure (SMILES),viability (% of control) [%],Potency
NC(CO)C(=O)NNCc1ccc(O)c(O)c1O (stereo not drawn),97.3,
OCCN1CCN(CCCN2c3ccccc3Sc3ccc(C(F)(F)F)cc32)CC1,,18.6 µM (active)
OC[C@H]1O[C@@H](n2cnc3c2NC=NC[C@H]3O)C[C@@H]1O,106,
Cc1c(OCC(F)(F)F)ccnc1CS(=O)c1nc2ccccc2[nH]1 (stereo not drawn),101,
O=c1c(O)c(-c2ccc(O)c(O)c2)oc2cc(O)cc(O)c12,111,
NC(=NCc1ccccc1)NC(=O)c1nc(Cl)c(N)nc1N,,14.8 µM (active)
O=C(Nc1nc2ccccc2n1CCN1CCOCC1)c1cccc([N+](=O)[O-])c1,80.8,
Cc1cccc(-c2[nH]ncc2-c2ccc3ncccc3n2)n1,,20.9 µM (active)
NC(=O)c1ccc2[nH]ccc2c1,99.6,

# Experiment: BET inhibitor-based combinations targeting novel dependencies in MECOM-rearranged (r) AML: UCSD-AML1 cell line (AID 2202235); also: nearly all actives have a fitted effect of over 40% in size;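 as to viability (% of control): plate controls were DMSO vehicle wells for no effect and blank wells for full effect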
# Settings: UCSD-AML1 AML cells viability, CellTiter-Glo, 48 h; series mostly up to 46 µM; viability (% of control): at the top concentration
# Outline: as §1
Structure (SMILES),viability (% of control) [%],Potency
NC(CO)C(=O)NNCc1ccc(O)c(O)c1O (stereo not drawn),102,
OCCN1CCN(CCCN2c3ccccc3Sc3ccc(C(F)(F)F)cc32)CC1,102,
Nc1nc2ccc(OC(F)(F)F)cc2s1,,26.3 µM (active)
CN1CCN(CCCN2c3ccccc3Sc3ccc(C(F)(F)F)cc32)CC1,107,
CN(C)CCCN1c2ccccc2CCc2ccc(Cl)cc21,116,
Clc1ccc(C(c2ccccc2Cl)C(Cl)Cl)cc1 (stereo not drawn),102,
OC[C@H]1O[C@@H](n2cnc3c2NC=NC[C@H]3O)C[C@@H]1O,109,
Cc1c(OCC(F)(F)F)ccnc1CS(=O)c1nc2ccccc2[nH]1 (stereo not drawn),103,
O=c1c(O)c(-c2ccc(O)c(O)c2)oc2cc(O)cc(O)c12,114,
NC(=NCc1ccccc1)NC(=O)c1nc(Cl)c(N)nc1N,127,
NC(=O)c1ccc2[nH]ccc2c1,101,

# Experiment: BET inhibitor-based combinations targeting novel dependencies in MECOM-rearranged (r) AML: AML-191 cell line (AID 2202236; also: nearly all actives have a fitted effect of over 35% in size;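 as to viability (% of control): plate controls were vehicle wells for no effect and wells without cells for full effect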)
# Settings: AML-191 viability, CellTiter-Glo luminescence, 48 h; series mostly up to 46 µM; viability (% of control): at the top concentration
# Outline: (§2)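 500 cells/well; 11-pt dose curve; 48 h, standard incubator; CellTiter-Glo luminescence after 15 min RT; DMSO/empty-well normalization; AUC plus Z-AUC (mean-centered within each line).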
Structure (SMILES),Potency,viability (% of control) [%]
OCCN1CCN(CCCN2c3ccccc3Sc3ccc(C(F)(F)F)cc32)CC1,29.5 µM (active),
Clc1ccc(C(c2ccccc2Cl)C(Cl)Cl)cc1 (stereo not drawn),,89.2
OC[C@H]1O[C@@H](n2cnc3c2NC=NC[C@H]3O)C[C@@H]1O,,95.1
Cc1c(OCC(F)(F)F)ccnc1CS(=O)c1nc2ccccc2[nH]1 (stereo not drawn),,90.4
Nc1c2c(nc3ccccc13)CCCC2,,87.7
O=c1c(O)c(-c2ccc(O)c(O)c2)oc2cc(O)cc(O)c12,,104
NC(=NCc1ccccc1)NC(=O)c1nc(Cl)c(N)nc1N,20.9 µM (active),
Cc1cccc(-c2[nH]ncc2-c2ccc3ncccc3n2)n1,,98.5
NC(=O)c1ccc2[nH]ccc2c1,,109

# Experiment: BET inhibitor-based combinations targeting novel dependencies in MECOM-rearranged (r) AML: AML-194 cell line (AID 2202237; also: nearly all actives have a fitted effect of over 40% in size;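 as to viability (% of control): plate controls were vehicle wells for no effect and wells without cells for full effect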)
# Settings: AML-194 (MECOM-r AML) viability, CellTiter-Glo, 48 h; series mostly up to 46 µM; viability (% of control): at the top concentration
# Outline: as §2
Structure (SMILES),viability (% of control) [%],Potency
NC(CO)C(=O)NNCc1ccc(O)c(O)c1O (stereo not drawn),97.1,
CN(C)CCCN1c2ccccc2CCc2ccc(Cl)cc21,92.1,
Clc1ccc(C(c2ccccc2Cl)C(Cl)Cl)cc1 (stereo not drawn),87.8,
OC[C@H]1O[C@@H](n2cnc3c2NC=NC[C@H]3O)C[C@@H]1O,105,
Cc1c(OCC(F)(F)F)ccnc1CS(=O)c1nc2ccccc2[nH]1 (stereo not drawn),107,
O=c1c(O)c(-c2ccc(O)c(O)c2)oc2cc(O)cc(O)c12,114,
NC(=NCc1ccccc1)NC(=O)c1nc(Cl)c(N)nc1N,,23.5 µM (active)
Cc1cccc(-c2[nH]ncc2-c2ccc3ncccc3n2)n1,109,
NC(=O)c1ccc2[nH]ccc2c1,92.2,
